According to PubChem BioAssay AID571 (The Scripps Research Institute Molecular Screening Center, 2007):
Out of some 65,000 compounds screened, about 640 (0.98%) were called active. Only a selection was taken, and actives are over-represented in it overall. A number with no mark means an inactive call.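 Rule for the calls: active = inhibition above a set limit, the mean inhibition across every tested compound plus 3 SD (cut at about 29% in these data); inactive = the rest.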

target: 5-hydroxytryptamine receptor 1E (Homo sapiens) (UniProt P28566); assay: 5-HT1E receptor antagonists, primary screen, cell-based, HTS (AID 571); conditions: CHO 5-HT1E Ga15 NFAT-bla reporter, FRET, antagonist; at 6 µM; stronger effect = higher value;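 note: signal is the 460 over 535 nm emission ratio of beta-lactamase substrate; 0% = agonist plus DMSO wells and 100% = wells without agonist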
Sequence (P28566 whole entry, looked up): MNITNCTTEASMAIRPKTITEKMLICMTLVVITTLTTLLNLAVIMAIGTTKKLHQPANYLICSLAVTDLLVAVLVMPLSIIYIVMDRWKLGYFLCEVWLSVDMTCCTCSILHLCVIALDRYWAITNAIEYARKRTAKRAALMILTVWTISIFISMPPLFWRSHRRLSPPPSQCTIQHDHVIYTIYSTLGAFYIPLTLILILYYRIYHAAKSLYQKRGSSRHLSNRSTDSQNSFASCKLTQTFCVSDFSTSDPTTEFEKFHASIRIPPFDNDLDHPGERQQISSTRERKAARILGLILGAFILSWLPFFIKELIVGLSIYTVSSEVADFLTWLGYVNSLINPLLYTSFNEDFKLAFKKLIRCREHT

Compound | inhibition
O=C(O)C1CC=C(Cl)CC1C(=O)NCc1ccccc1 (stereo unspecified) | -3%
COC(=O)CNS(=O)(=O)c1ccc(Cc2ccc(S(=O)(=O)NCC(=O)OC)cc2)cc1 | 3.6%
COc1ccc(CCn2c(NCCCN3CCOCC3)nc3c2c(=O)[nH]c(=O)n3C)cc1 | -6.49%
Cc1cccc(Cn2c(SCCO)nc3c2c(=O)n(C)c(=O)n3C)c1 | -1.41%
OCc1n[nH]c(CO)n1 | 6.12%
Cc1ccc2c(c1)N(CCCC(=O)NCc1cccnc1)C(=O)CO2 | 10.1%
Cn1cccc1Cc1nnc(SCC(=O)NCc2ccc3c(c2)OCO3)n1CCc1ccccc1 | -2.19%
COc1cccc(NC(=O)Cn2cnc3sc(C)c(S(=O)(=O)N4CCN(C)CC4)c3c2=O)c1 | -6.2%
CCOc1ccc(NC(=O)Nc2cc(C)on2)cc1 | -2.74%
Cc1cccc(NC(=O)CN2CCCN(S(=O)(=O)c3ccc(Br)s3)CC2)c1 | 12.7%
COc1ccc(-c2nnco2)cc1OC | 3.01%
COc1ccc(C)c(Cn2c(-c3nonc3N)nc3ccccc32)c1 | 33.6% (active)
CCOCCN(C=O)c1cccc(OC)c1 | -9.77%
FC(F)Oc1ccccc1C1CC(c2ccc(Br)s2)Nc2ncnn21 (stereo unspecified) | 12%
O=C(CC1CCCCC1)Nc1c2c(nn1-c1ccc(F)cc1)CS(=O)(=O)C2 | 3.57%
CCOC(=O)c1c(C)oc2ccc(OCC(=O)N(CC)CC)cc12 | -6.18%
O=S(N1CCCCCC1)C12CC3CC(CC(C3)C1)C2 (stereo unspecified) | -12.6%
c1ccc(-c2oc3ncnc(N4CCOCC4)c3c2-c2ccccc2)cc1 | -16.4%
Cn1c(=O)[nH]c(=O)c2c1nc(N1CCN(CCO)CC1)n2CCSc1nc2ccccc2s1 | -9.93%
Nc1ccc(SCCN2C(=O)c3ccccc3C2=O)cc1 | -1.04%
CN(C)CCCNC(=O)c1ccc2[nH]c3ccccc3c2c1 | -3.46%
Cc1nnc(SCC(=O)NCc2cccs2)[nH]c1=O | 2.95%
CCN(Cc1nc2ccccc2c(=O)[nH]1)Cc1cc(=O)oc2cc(C)c(C)cc12 | -2.39%
CCc1nc(N2CCN(c3nc(C)cc(C)n3)CC2)c2oc3ccccc3c2n1 | 4.92%

Compound | inhibition
Cc1ccc(-n2ncc3c(N4CCN(c5ccc(F)cc5)CC4)ncnc32)c(C)c1 | 5.14%
COc1ccc(CCNC(=O)c2ccc3c(c2)NC(=O)C(N2CCOCC2)S3)cc1OC (stereo unspecified) | -4.16%
CCC(C)NC(=O)N[C@@H](CCSC)C(=O)O (stereo partly specified) | -2.48%
N#Cc1nc(-c2ccc(OCc3ccccc3)cc2)oc1NCCCN1CCOCC1 | 0.01%
c1cnn(-c2cc(N3CCOCC3)ncn2)c1 | -8.12%
Cc1noc(C)c1S(=O)(=O)N1CCCC(C(=O)Nc2nccs2)C1 (stereo unspecified) | 6.69%
COc1cc(NS(=O)(=O)c2ccccc2)ccc1-n1nc(C)cc1C | -6.22%
Fc1ccc2[nH]c3c(N4CCSCC4)ncnc3c2c1 | 54.9% (active)
COc1ccc(Br)cc1S(=O)(=O)N1CCN=C1C | -3.84%
CCOC(=O)c1cnc(-n2nc(C)cc2C)nc1Nc1cccc(C(C)=O)c1 | -0.9%
CCOC(=O)C1CCCN(C(=O)c2cncc(Br)c2)C1 (stereo unspecified) | 3.85%
COc1ccc(CSc2nc(N3CCOCC3)c3c(c2C#N)CC(C)(C)OC3)cc1 | -10.9%
Cc1ccc(-n2nc(-c3ccco3)cc2C(=O)NCc2cccnc2)cc1 | 30.4% (active)
c1ccc(-c2cn3cccnc3n2)cc1 | -0.19%
CCSc1ncnc2c(C#N)c3n(c12)CCCCC3 | 47.6% (active)
CC(NC(=O)c1ccco1)C(=O)Nc1nc(-c2ccccn2)cs1 (stereo unspecified) | -4.44%
Cc1ccc(-c2c3c(=O)n(C)c(=O)n(C)c3cn2-c2ccccc2O)cc1 | 4.09%
CCOc1ccc(C(=O)Nc2ccncc2)cc1 | 5.74%
COc1cccc(C(=O)Nc2c3c(nn2-c2cccc(C)c2C)CS(=O)(=O)C3)c1OC | 29.9% (active)
COc1ccc(C(=O)NCCc2ccc(S(N)(=O)=O)cc2)cc1OC | 12.5%
COc1cc(N=Cc2c(O)[nH]c3ccccc23)cc(OC)c1OC | 4.31%
O=C(CSc1nnc(-c2ccncc2)n1C1CCCCC1)Nc1ccccc1 | -9.37%
CCC(=O)N(Cc1cc2cc(OC)ccc2[nH]c1=O)c1ccccc1C | 15.6%
Cc1ccc(Nc2cc(=O)n(C3CCCCC3)c(=O)[nH]2)cc1C | -5.13%

Compound | inhibition
Cc1nnc(SCc2cc(=O)[nH]c(N3CCN(Cc4ccccc4)CC3)n2)s1 | -7.09%
O=C(c1cnn2ccccc12)N1CCc2ccccc21 | -4.32%
COC(=O)c1ccc(NC(=O)CSc2nnc(Cc3cccn3C)n2-c2ccc(F)cc2)cc1 | -7.1%
COc1ccc(S(=O)(=O)N(C)CC(=O)Nc2ccc3c(c2)OCCO3)cc1OC | 10.4%
COC(=O)c1ccc(NC(=O)CSc2nnc(-c3ccncc3)n2C)cc1 | -4.91%
CCOc1cc(CN2CCN(C(=O)CC(C)C)CC2)ccc1OC | -2.34%
Oc1c(C(c2cccs2)N2CCN(c3ccc(F)cc3)CC2)sc2ncnn12 (stereo unspecified) | -14%
CC1(C)Cc2c(C#N)c(SCc3nc4ccccc4[nH]3)nc(N3CCOCC3)c2CO1 | 28.9% (active)
Nc1nonc1-c1nc2ccccc2n1Cc1ccc(F)cc1 | 8.52%
COc1cccc(-c2cc3nc4c(c(N5CCC6(CC5)OCCO6)n3n2)CCCC4)c1 | 28.7% (active)
Cc1ccc(S(=O)(=O)n2nc(OC(=O)C(C)(C)C)cc2N)cc1 | -1.76%
C=CCN(CC=C)C(=O)CN1C(=O)c2ccccc2C1=O | 1.46%
CCCCC(=O)Nc1ccc2c(c1)OCCO2 | -10.5%
CN(C)c1nc(N)nc(CSc2nnnn2-c2cccc3ccccc23)n1 | 30.2% (active)
O=C(CNC(=O)c1ccc(Cl)cc1Cl)NCC(=O)Nc1ccccc1N1CCOCC1 | 5.85%
COc1ccc(NC2CC(=O)N(C)C2=O)cc1 (stereo unspecified) | -0.34%
CCc1nnc(NC(=O)c2nc3nccc(C)n3n2)s1 | -0.48%
CN1CCN(Cc2nc3c(c(=O)n(C)c(=O)n3C)n2Cc2cccc3ccccc23)CC1 | 1.52%
COC(=O)C1(S(=O)(=O)C2(C(=O)OC)CCCC2)CCCC1 | -13%
CCSc1nc(C)nc2c1oc1ccccc12 | 10.3%
Cn1c(-c2ccco2)nc2cc3ccccc3cc21 | 1.87%
CCSC1=C(C#N)C(=O)n2c1cc1c2CCCC1 | -0.37%
CCCCCC(=O)Nc1ccc2oc(-c3ccncc3)nc2c1 | 4%
Cc1ccc(-n2ncc3c2ncn2nc(-c4ccco4)nc32)c(C)c1 | 40% (active)

Compound | inhibition
Cc1cccc(CSc2nnc(Cn3c(=O)sc4ccccc43)n2C)c1 | -7.45%
O=C(Nn1cc(C(=O)N2CCN(c3ccccc3F)CC2)c2ccccc2c1=O)c1cnccn1 | 3.04%
CCOC(=O)N1CCN(S(=O)(=O)c2ccc(C(=O)Nc3ccc(F)cc3F)cc2)CC1 | 38.3% (active)
C=CCn1c(COc2ccccc2C)nnc1SCC(=O)O | 10.3%
CCOc1ccc(Nc2oc(Cc3ccccc3)nc2C#N)cc1 | -1.52%
CC1CC(C)CN(CC(=O)Nc2ccc(S(N)(=O)=O)cc2)C1 (stereo unspecified) | -5.33%
O=C(CSc1nnc(-c2c[nH]c3ccccc23)n1-c1ccc(F)cc1)NCc1ccco1 | 6.88%
CCCCOC(=O)c1ccc(N2C(=O)CC(N3CCN(C/C=C/c4ccccc4)CC3)C2=O)cc1 (stereo unspecified) | -8.79%
CCSC(C)CC1C/C(=N/O)c2c(C)noc2C1 (stereo unspecified) | 21.4%
O=C(CSc1nnc(-c2cccnc2)n1Cc1ccco1)c1ccc(Cl)cc1 | 11%
N=c1n(Cc2ccc(Cl)cc2)c2ccccc2n1CC(O)c1ccco1 (stereo unspecified) | -1.68%
CCCCC(=O)Nc1ccc2c(c1)C(=O)NC2=O | 44% (active)
Cc1ccccc1NC(=O)Cc1nnc(SCC(=O)N2CCN(c3ccccc3)CC2)n1C | 2.63%
CCN(CC)C(=O)N1CCN(C(=O)c2ccc(C)cn2)CC1 | -13.6%
COc1ccccc1N(C(=O)Cn1nnc2ccccc21)C(C(=O)NCc1ccco1)c1ccc(C)o1 (stereo unspecified) | 12.3%
CC(C)(C)C(=O)CCN1C(=O)C2(OCCO2)c2ccccc21 | -0.27%
CSc1nnc(CNC(=O)c2ccccc2)n1-c1ccc(F)cc1 | 4.06%
CCN1CCN(C(=O)c2ccccc2N(C)S(=O)(=O)c2ccc(C)cc2)CC1 | -11.1%
Cn1nc(-c2ccc(N3CCOCC3)c(NC(=O)c3ccccc3)c2)c2ccccc2c1=O | 29.7% (active)
COc1cccc(-c2nc(S(=O)(=O)c3ccccc3)c(N3CCOCC3)o2)c1 | 19.7%
O=C(Nc1cccc(F)c1)c1ccc(S(=O)(=O)N2CCCC2)cc1 | -2.92%
COc1ccc2[nH]c3c(=O)n(Cc4ccco4)cnc3c2c1 | 9.2%
O=C(CN1CCN(S(=O)(=O)c2ccc(F)cc2)CC1)Nc1ccccc1F | 2.85%
CCn1c(SCC(=O)c2ccc(Cl)s2)nnc1-c1cccs1 | 3.04%
